# Source: the OligoGym collection
# Molecular target: SEC61B
# Assay: pooled miR-30 sensor sort-seq; sequence = guide strand
# Conditions: shRNA
# Note: reference of the scale not given here.
row,Sequence,sensor-assay potency score (higher = more potent)
1,TAAAACAGCAAGCTTACAGAAA,-1.05
2,TCTTCTGTGTAGAATCGCCACA,-0.746
3,ATGTGCAACATAAATACAGAAG,-1.59
4,AAATGTGCAACATAAATACAGA,-1.05
5,TTCCTCTGCCGGACAGTGGATC,-1.27
6,TAGAATCGCCACATCCCCCCGG,-0.342
7,TACTGGAACAGGGCCAACTTTG,-1.5
8,TTCTGTGTAGAATCGCCACATC,-0.647
9,ATCTTCTGTGTAGAATCGCCAC,-0.702
10,TGCAACATAAATACAGAAGCGA,-0.661
11,TGGAACAGGGCCAACTTTGAGC,-1.17
12,ATAACCAATACTGGAACAGGGC,-0.892

# Molecular target: SEC62
# Assay: as above
# Conditions: shRNA
row,Sequence,sensor-assay potency score (higher = more potent)
1,TAAAGCTTCCTCTCCTTTCTTG,0.192
2,TGACTTTTCCTCACTGTCGGAC,-0.575
3,TAAATAAAGCTTCCTCTCCTTT,-0.505
4,TTTAAGTCTGCTTTTGGTCCTT,0.441
5,TTCAATATGGTAATCAGCCAAC,-1.13
6,TAGTCAACCACAGACTCCCTGG,-0.485
7,TTCTATAAAATGAAGGACCGAA,-0.0759
8,TATGTCTTTATCATATTTCATT,-1.38
9,TTTGTTGGACAGTTGAATCGAA,0.088
10,TCCATTTCCACTACTGTGCTGG,-0.484
11,TTATGTACAGAATACACTTTAC,-1.09
12,TTGTTGGACAGTTGAATCGAAG,-1.44
